# Compound activity deposited in PubChem by National Center for Advancing Translational Sciences (NCATS).
# This is a sample that favours compounds with a hit; in the whole collection about 6.2% have one here.
# MARV entry inh = qHTS for inhibitors of binding or entry into cells for Marburg Virus | Marburg virus pseudotyped entry inhibition, cell reporter | Potency, µM (doses to about 37.8 µM), for the others: at the highest dose activity change, negative = inhibition, most hits filed as inhibitors | 1.8% of 300,000 active | AID 540276, 2011; calls by dose curve; tested in HEK293 cells; further: potency means the concentration at half of the fitted maximal effect
# FMDV antiviral = High Throughput Screening for Foot and Mouth Disease Virus Antivirals | FMDV antiviral cell-based qHTS | Potency, µM (highest dose often 57.9 µM), inactives show top-dose activity change, negative = inhibition, hits mostly inhibitors | 1.2% of 410,000 active; calls by dose curve; tested in HEK293T cells; further: read-out not given here; potency means the concentration at half of the fitted maximal effect; nearly all actives have a fitted effect of over 45% in size
# LASV entry inh = qHTS for Inhibitors of binding or entry into cells for Lassa Virus; Lassa virus pseudotype entry inhibition, cell reporter; Potency, µM (highest dose often 37.9 µM), without a hit: top-dose activity change, negative = inhibition, actives largely listed as inhibitors; 1.2% of 300,000 active; AID 540256, 2011; calls by dose curve; tested in HEK293 cells; further: potency means the concentration at half of the fitted maximal effect; nearly all actives have a fitted effect of over 50% in size
# HCMV antiviral = qHTS Assay for inhibitors of the human cytomegalovirus (HCMV) | HFF cells, HCMV-luciferase reporter, 72 h; hits give low values | activity change, negative = inhibition, % at 57.5 µM | 4.5% of 410,000 active; in the data active means activity change below about -60%; inconclusive means no clear call, values can overlap the other calls; inactive means above about -39%
#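 Inhibition of viral replication was scored as loss of reporter luminescence in HFFs infected with HCMV-luciferase (MOI 1 PFU/cell) for 72 h; compounds tested at 2 doses, normalized to buffer and Salinomycin controls.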
# * hit, by the source's call; ? = inconclusive; · = no result given; + = active, no number; [ ] = dose if it differs, or a comment. On the % scale 0 is the no-effect control and ±100 the full control effect.
SMILES,MARV entry inh,FMDV antiviral,LASV entry inh,HCMV antiviral
Oc1ccccc1/C=N/NC(=S)NC1CC2C=CC1C2 (stereo unspecified),?,67%,?,?
c1ccc(Nc2nc3ccccc3[nH]2)nc1,-26%,-2%,?,-68*
CCN(CC)c1ccc(/C=C/c2ccc3ccc(OC)cc3[n+]2CC)cc1,·,7.9µM*,·,-97*
O=C(Cc1csc(NC(=O)Nc2cccc(Cl)c2)n1)NC1CCCC1,13µM*,?,-14%,-28
CCOn1c(=O)c(-c2ccc(Cl)cc2)[n+]([O-])c2ccccc21,13%,-21%,9%,-9
FC(F)(F)c1cc(CCN2CCNC[C@H]2Cc2cccc3ccccc23)cc(C(F)(F)F)c1,·,-28%,·,-80*
CSc1cccc(NC(=O)CN(C)S(=O)(=O)c2ccc3c(c2)CCCN3C(C)=O)c1,·,-26%,-20%[46.1 µM],-18
CCN(CC)CCCNC(=O)c1ccc(-c2nc(CN3CCc4ccccc43)c(C)o2)cc1,·,-21%,-26%[46.1 µM],-36
O=C(NCC1Cc2cccc(-c3ccccn3)c2O1)c1cnn2cccnc12 (stereo unspecified),·,3%,·,·
Cc1ccc(CS(=O)(=O)c2ncc(Cl)c(C(=O)Nc3ccc(OC(F)F)cc3)n2)cc1,?,25µM*,?,-111*
Cc1ccc(S(=O)(=O)Nc2cccc3cccnc23)cc1,?,28µM*,?,-105*
O=C(CSc1nnc2c3ccccc3c3ccccc3c2n1)Nc1ccccc1F,13%,-13%,12%,-88*
Cc1cc(NC(=O)CN2C(=O)c3cccnc3Sc3ccccc32)ccc1Br,·,1%,?,55
COc1ccc2c(c1)c(/C=C/c1cc[n+](C)cc1)cn2C,·,?,·,-98*
O=[N+]([O-])c1cc(F)c(N2CCCCC2)cc1N1CCOCC1,-9%,-5%,-26%[14.3 µM],-29
Cc1ccccc1CN1C(=O)C(O)(CC(=O)c2cccc(Br)c2)c2ccccc21 (stereo unspecified),·,-23%,-24%[46.1 µM],?
O=C(Nc1c2c(nn1-c1ccc(Cl)cc1)CS(=O)(=O)C2)c1ccccc1F,·,0%,24%[46.1 µM],-8
Cc1cc(C(=O)OCC(=O)N(C)c2ccccc2)ccc1[N+](=O)[O-],7%[46.1 µM],-12%,-4%[46.1 µM],-63*
Cc1cc2c(cc1C)N(C(=O)CCl)CCN2C(=O)CCl,?,8.9µM*,?,10
CCN1C(=NCCCOC(C)C)NC(c2ccccc2)C(C(=O)OC)=C1C (stereo unspecified),-3%[14.2 µM],·,?,·
CCCc1cc(C(=O)Nc2cc(C)ccc2O)no1,?,41%,?,-69*
Cc1sc2nc(SCC(=O)Nc3cccc(C(=O)O)c3)[nH]c(=O)c2c1C,13%,-20%,4%,19
CCCCCCCCCC[n+]1cccc2c3ccccc3ccc21,·,?,·,-108*
CCCN1CCC(N2CCCC(C(=O)O)C2)CC1 (stereo unspecified),7%[14.2 µM],-30%,-18%,-60*
Cc1ccc(S(=O)(=O)/N=C2/C=C(Sc3ncn[nH]3)C(=O)c3ccccc32)c(C)c1,?,·,4.1µM*,·
SMILES,MARV entry inh,FMDV antiviral,LASV entry inh,HCMV antiviral
COc1ccccc1C(=O)N[C@@H]1c2ccccc2C2(CCN(Cc3ccc(C)o3)CC2)[C@H]1O,·,-4%,·,·
Cc1cccc2c(Nc3ccc4c(c3)OCO4)nc(CN3CCC(N4CCCCC4)CC3)nc12,·,-12%,·,·
CC(=O)c1ccc(OCc2cc(C(=O)N3CCC(c4ccncc4)CC3)no2)cc1,·,?,·,-81*
Cc1ccc(NC(=O)C(Nc2ccccc2)c2ccccc2)cc1 (stereo unspecified),-23%,-7%,2%,-22
COc1c(Cl)cc(Cl)cc1/C=C/C(=O)c1ccc(NC(=O)c2cccs2)cc1,11µM*,0%,?,-99*
COc1cccc(CN(C)C[C@@H]2OCc3ccccc3-c3c(n(C)c4ccccc34)C(=O)N([C@@H](C)CO)C[C@H]2C)c1,·,?,·,-105*
O=c1c(-c2ccco2)nc2ccccc2n1/C=C(/c1ccc(C(F)(F)F)cc1)n1c(=O)[nH]c2ccccc21,·,·,·,1
CCOc1ccc(NC(=O)CN2C(=O)C(C)SC(C)C2=O)cc1 (stereo unspecified),1%[46.1 µM],6%,8%,-65*
CN(c1cccnc1)c1ccc(NC(=O)Cc2c[nH]c3ccccc23)cc1-c1ccc(C(C)(C)C)cc1,·,·,·,-36
Nc1c(N(CCC2=CCCCC2)C(=O)COc2ccc(F)cc2Cl)c(=O)[nH]c(=O)n1Cc1ccccc1,·,?,·,-98*
Cc1ccc(CNC(=O)CSc2c3c(nc4ccc(Cl)cc24)CCCC3)o1,?,?,7.3µM*,26
O=C(NCc1ccc(F)cc1)C(=O)NCC1CCCN1S(=O)(=O)c1ccccc1 (stereo unspecified),?,-13%,?,17
Cc1cc(C)cc(NC(=O)Cn2nnc(C(=O)Nc3cc(C)cc(C)c3)c2N)c1,-30%[46.1 µM],-11%,-17%[46.1 µM],-83*
c1csc(-c2noc(CN3CCOCC3)n2)c1,?,21%,9%[46.1 µM],24
COc1ccc(C(=O)Nc2ccc(S(=O)(=O)N3CCc4ccccc43)cc2)cc1,?,?,13µM*,-90*
CN(C(=O)c1ccco1)c1nc2c(s1)CCCC2,?,-38%,6.3µM*,72
CC(NC(=O)COC(=O)c1c[nH]c2ccccc12)c1ccccc1 (stereo unspecified),13%,-20%,8.9µM*,25
c1cc(Nc2cccc3nccnc23)c2nccnc2c1,?,-7%,?,2
Cc1ccc(-n2cc(-c3ccc([N+](=O)[O-])cc3)[nH]c2=S)c(C)c1,0%,-15%,0%,-64*
Cn1c(=O)[nH]c(=O)c2c1nc(N1CCNCC1)n2Cc1ccccc1,?,-4%,?,19
COc1cc(=O)n2c(c1C(=O)N(C)Cc1nccs1)CCN(Cc1cccc(F)c1F)CC2,·,-1%,·,·
O=C(NCc1ccccc1)C1=C[C@H](c2ccccc2)C[C@H](OCc2ccc(CO)cc2)O1,·,14%,·,-91*
Nc1nonc1-n1nnc(C(=O)N/N=C/c2ccc(F)cc2)c1-c1cccs1,-17%[46.1 µM],2%,-6%[46.1 µM],+
CCN(CC)S(=O)(=O)c1ccc2c(c1)N(CC(=O)N1CCN(c3cc(Cl)ccc3C)CC1)C(=O)CO2,·,?,?,7
O=C(Cc1ccc(Cl)cc1)N/N=C/c1ccccc1,·,5%,·,-68*
O=C(Nc1ccc2nc(SCC(=O)N3CCCC3)sc2c1)c1ccc(Br)cc1,20%[46.1 µM],-14%,13%[46.1 µM],-8
CC(C)c1ccc(C(=O)Nc2ccc(N3CCOCC3)cc2)cc1,?,-19%,-24%,-66*
COc1ccc(-c2nc3ccc([N+](=O)[O-])cc3[nH]2)cc1,?,-70%,8.9µM*,44
Cc1ccc([C@H]2C[C@@H](O)[C@H](n3cc(COC(=O)c4ccccc4)nn3)CN2CC2CCCCC2)cc1,·,-4%,1%[46.1 µM],-89*
